# Screening data: PubChem, National Center for Advancing Translational Sciences (NCATS)
# LDHA inh – qHTS assay for inhibitors of human lactate dehydrogenase; L-lactate dehydrogenase A chain (Homo sapiens), P00338; purified LDHA, NADH/diaphorase-resazurin fluorescence; hits give low values; activity change, % (values are at about 110 or 230 µM); 0.15% of 480,000 active; AID 1347041, 2019; in the data active = activity change below about -30%; inconclusive = mostly about -25% to -30%;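 also: plate controls were DMSO wells for no effect and wells without enzyme for full effect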
#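 Human LDH5 at 2 nM final in Tris HCl pH 7.4 with 0.06 mM NADH and 0.2 mM pyruvate, reacted 5 minutes at room temperature. Remaining NADH coupled via diaphorase/resazurin; resorufin fluorescence read at 0 and 20 minutes, normalized to enzyme-free and DMSO wells.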
# PTHR1 ag – qHTS for PTHR1 Agonists: Primary Screen; Parathyroid hormone/parathyroid hormone-related peptide receptor (Homo sapiens), Q03431; Potency, µM (top dose mostly 115 µM), for the others: at the top dose activation, usual class: activators; 0.075% of 410,000 active; HEK293 GP2 PTHR1 cells, GloSensor cAMP luminescence, 1 h; also: potency is read from the fitted curve at half-maximal effect; nearly all actives have a fitted effect of over 55% in size
#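 HEK-293-derived GP2 cells expressing PTHR1 and a GloSensor cAMP reporter, 3,000/well, plated overnight, given luciferin plus IBMX (each 0.5 mM as added) for 1 h at 37 °C, then compound for 1 h at 37 °C. Luminescence was read after 15 min at room temperature.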
# mIDH1 inhibitor – qHTS for Inhibitors of mutant isocitrate dehydrogenase 1 (IDH1): qHTS; Isocitrate dehydrogenase [NADP] cytoplasmic (Homo sapiens), O75874; IDH1-R132H enzyme, NADPH consumption, diaphorase/resazurin fluorescence; Potency, µM (top dose mostly 76.6 µM), for the others: top-dose activity change, negative = inhibition, actives largely listed as inhibitors; 0.093% of 390,000 active; AID 602179, 2012; also: potency is read from the fitted curve at half-maximal effect; % is scaled to controls: 0 for no effect and ±100 for the full control effect; nearly all actives have a fitted effect of over 65% in size
# Target sequence (O75874 whole entry R132H, stated change not applied): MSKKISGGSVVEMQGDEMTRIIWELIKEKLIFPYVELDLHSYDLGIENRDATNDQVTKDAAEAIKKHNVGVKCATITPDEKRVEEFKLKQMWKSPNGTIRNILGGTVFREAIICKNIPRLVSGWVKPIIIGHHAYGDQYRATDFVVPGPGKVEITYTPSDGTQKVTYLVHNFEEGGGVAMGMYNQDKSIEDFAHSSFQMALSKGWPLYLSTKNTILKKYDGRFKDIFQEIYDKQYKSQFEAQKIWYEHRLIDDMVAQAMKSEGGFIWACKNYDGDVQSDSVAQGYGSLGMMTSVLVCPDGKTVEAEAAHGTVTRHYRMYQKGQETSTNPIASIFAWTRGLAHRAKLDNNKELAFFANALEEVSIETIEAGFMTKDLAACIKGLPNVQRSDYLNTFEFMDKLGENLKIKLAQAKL
#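 IDH1-R132H (0.5 ug/mL dispensed) in pH 7.5 Tris buffer was preincubated 30 min with compound, then given a substrate mix of 0.016 mM NADPH and 2 mM alpha-KG for 80 min at room temperature; remaining NADPH was read by diaphorase/resazurin fluorescence.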
# GLP-1R agonist – qHTS of GLP-1 Receptor Agonists; Glucagon-like peptide 1 receptor (Homo sapiens), P43220; HEK293 GLP-1R CRE-luciferase, luminescence, 4-6 h; cells express a hypersensitive GLP-1R form; Potency, µM (doses to about 45.6 µM), for inactives: at the top dose activation, hits mostly activators; 0.007% of 380,000 active; AID 624172, 2012; also: potency is read from the fitted curve at half-maximal effect; % of control where 0% means no effect
# GLP-1R inv ag – qHTS of GLP-1 Receptor Inverse Agonists (Inhibition Mode). Glucagon-like peptide 1 receptor (Homo sapiens), P43220. HEK293 GLP-1R CRE-luciferase, luminescence, 24 h; GLP-1R form is constitutively active. 1.6% of 410,000 active. Potency, µM (top dose mostly 38.3 µM), for inactives: top-dose activity change, negative = inhibition, actives largely listed as inhibitors; also: potency is read from the fitted curve at half-maximal effect; % is scaled to controls: 0 for no effect and ±100 for the full control effect; nearly all actives have a fitted effect of over 55% in size
#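 HEK293 cells stably co-expressing a cAMP-responsive luciferase reporter and constitutively active GLP-1R were seeded, incubated 12 h, then exposed to compounds for 24 h at 37 C. Luminescence was read 12 min after detection reagent; inverse agonists lower signal.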
# HEK293 tox – qHTS of GLP-1 Receptor Inverse Agonists: Cytotox Screen; HEK293 cAMP-luciferase reporter cells, luminescence, 24 h; Potency, µM (top dose mostly 38.3 µM), inactives show top-dose activity change, negative = inhibition, most hits filed as inhibitors; 0.13% of 410,000 active;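 also: loss of luciferase light is scored as toxicity; potency is read from the fitted curve at half-maximal effect; % is scaled to controls: 0 for no effect and ±100 for the full control effect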
#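 Quantitative HTS format, 1536 wells, 200 cells/uL seeded. Compounds: 23 nL, 24 h, 37 °C. Detection: luciferase reagent, luminescence at 12 min RT; decreased signal taken as cytotoxic.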
# * marks the source's active call; other numbers are inactive results; i = inactive; ? = inconclusive; . = no result given; ! = not confirmed by another sample; [ ] = remark or other dose. An excerpt weighted towards active compounds, which were near 1.7% of everything screened. Unless noted, calls follow the shape of the dose curve; as a rule, active = well fitted curve in the direction sought with a large enough effect; inconclusive = small, poorly fitted or top-dose-only effect, or another doubt; inactive = no such curve, though single readings can be large; an effect the other way counts as inactive or inconclusive.
SMILES,LDHA inh,PTHR1 ag,mIDH1 inhibitor,GLP-1R agonist,GLP-1R inv ag,HEK293 tox
CCNc1nc2ccccc2nc1C(C#N)S(=O)(=O)c1ccc(C)cc1 (stereo unspecified),2.4,.,.,.,.,.
O=Cc1cn[nH]c1-c1cc2ccccc2o1,-3.4,.,.,.,.,.
O=C(NCCn1cc(SCc2ccc(F)cc2)c2ccccc21)c1c(F)cccc1F,4.6,-26.7%,24.7%,-2.4%,?,-4.5%
C[C@@]12C(=O)OC(=O)[C@]1(C)C1CCC2O1,-14.6,-68.7%,-6.7%,-10.4%,1.78µM*,?
C=CCN1C(=O)C(Cc2ccc(OCC)cc2)S/C1=N\N=C\c1cccs1 (stereo unspecified),-3.8,i,4.6%,-2.9%,10µM*,0.5%
c1ccc(-c2ccccc2OCCCCn2ccnc2)cc1,-37.1*,-36.9%,-12.5%,0.9%,-27.3%,15.1%
CCCCOc1ccc(Cn2c(=O)sc3ccccc32)cc1,10.3,i,-15.5%,.,11.2µM*,25.8%
CC(=O)NNC(=S)Nc1cc(Cl)ccc1Cl,1.2,.,.,.,.,.
CC(C)(C)c1cc(-c2ccccc2)cc(C(C)(C)C)c1O,13.2,.,.,.,.,.
CCn1cc2nc(SCc3ccc(F)cc3)n(CCc3ccccc3)c(=O)c2n1,0.3,-30.3%,-12.6%,.,7.94µM*,1.1%
CCCCCSc1nc2c(c(=O)[nH]c(=O)n2C)n1Cc1cccc(Br)c1,6.5,.,.,.,.,.
CCn1c(SCC(=O)N2CCc3ccccc32)nnc1-c1ccncc1,-38.6*,-22.5%[57.5 µM],9.8%,-4.0%,15.1%,0.2%
CN1CCC(N(C)C(=O)c2cc(S(=O)(=O)N(C)c3ccccc3)ccc2Cl)CC1,1.6,?,0.0%,-4.7%,17.5%,-0.1%
CC1=Nc2cc(C(=O)NC3CCC(C)CC3)ccc2Sc2c(C)ccc(C)c21 (stereo unspecified),-5.5,-3.8%,-3.4%,20.1%,0.794µM*,?
COc1ccc(C(C)NC(=O)CCc2ncc(-c3c(F)cccc3F)o2)cc1F (stereo unspecified),-23.9,.,.,.,.,.
O=[N+]([O-])c1ccc(-c2cnc(SCc3ccccc3Cl)[nH]2)cc1,-6.3,-22.9%[57.5 µM],2.5%,-6.8%,10µM*,-6.7%
COc1cccc(NC(=O)CN(C)C(=O)CNC(=O)c2ccc3c(c2)OCO3)c1,8.5,.,.,.,.,.
COc1cccc(-c2cccc(NC(=O)C3CCN(Cc4nccs4)CC3)c2)c1,-1.8,-10.9%,2.0%,-2.7%,-22.1%,-3.5%
O=C(NC(=S)N1CCN(c2ccc(C(F)(F)F)cc2[N+](=O)[O-])CC1)c1cccs1,0.3,-36.5%,6.2%,-16.1%,0.0%,10µM*
CCCCCCSc1ccc([C@H]2N[C@@](Cc3ccccc3)(C(=O)OC)[C@H]3C(=O)N(CC)C(=O)[C@@H]23)cc1,-2.8,-17.5%,7.7%,-1.5%,-9.7%,-16.0%
COc1cccc(C2c3[nH]c4ccccc4c3C[C@H]3C(=O)N(C4CCN(Cc5ccccc5)CC4)CC(=O)N23)c1 (stereo partly specified),-2.0,-18.8%,-15.6%,-3.0%,2µM*,-16.5%
CC(NC(=O)CN1CSCC1=O)c1ccc(F)cc1 (stereo unspecified),-6.6,.,.,.,.,.
O=C(CNC(=O)c1nn(Cc2ccccc2)c(=O)c2ccccc12)Nc1ccc(F)c(F)c1,-0.7,.,.,.,.,.
CCOCCCNC(=O)CSCc1nc(-c2ccc(C)cc2)oc1C,-34.2*,.,.,.,.,.
CCn1cc(CN2CCCC(C(=O)Nc3cccc(-c4cc5ccccc5[nH]4)c3)C2)c(C)n1 (stereo unspecified),-1.0,19.1%,-11.2%,1.2%,11.2µM*,?
SMILES,LDHA inh,PTHR1 ag,mIDH1 inhibitor,GLP-1R agonist,GLP-1R inv ag,HEK293 tox
O=C(CCCN1CCN(c2ccccc2)CC1)c1ccc(F)cc1,1.6,-23.0%,9.8%,-2.7%,12.7%,-9.5%
O=C(NCCc1ccccc1)c1coc(=O)c(Br)c1,4.0,-82.1%,-12.7%,-1.9%,?,5.01µM*
COCCNC(=S)N(CCc1c(C)[nH]c2ccc(Cl)cc12)Cc1cccs1,-3.4,-22.0%,10.8%,9.4%,2.51µM*,?
Cc1c(C(=O)N(Cc2ccccc2)Cc2cccs2)cnn1-c1ccc(Cl)cc1,-5.2,-63.9%,-5.6%,14.8%,5.62µM*,?
O=C(Cc1coc(-c2ccccc2)n1)NCCN(C(=O)Cc1coc(-c2ccccc2)n1)C1CC1,4.1,.,.,.,.,.
Cc1cc(C)n(-c2ncnc3sc(C)c(-c4ccc(F)cc4)c23)n1,3.6,.,.,.,.,.
O=C(C[n+]1ccc(-c2cc(C(=O)Nc3cccc(C(F)(F)F)c3)c3ccccc3n2)cc1)c1cccc([N+](=O)[O-])c1,0.4,-9.2%,9.8%,-1.2%,11.2µM*,?
CCOC(=O)c1c(-c2ccc(C)cc2)csc1NC(=O)c1cc(=O)c2cc(C)ccc2o1,-7.2,3.98µM*,.,.,2.8%,1.5%
CC[C@H](C)[C@@H](CNC)NC[C@@H](Cc1ccc(O)cc1)NCC(C)(C)C,-0.2,-13.8%,10.7%,-0.5%,?,?
COC(=O)[C@]12CCCCC=C1N(Cc1ccc(Cl)cc1Cl)C(=O)[C@H](CC(=O)N1CCC(c3ccccc3)CC1)C2,-8.7,-18.8%,.,-2.9%,11.2µM*,3.8%
C=CCn1c(Sc2ncc([N+](=O)[O-])s2)n[nH]c1=O,2.6,-36.9%,1.7%,-8.2%,?,8.91µM*
O=C(CSc1nc2ccccc2o1)Nc1nc2ccccc2s1,-6.7,-16.2%,1.1%,-6.6%,-4.0%,-2.7%
Cc1cc(Nc2ccc(Cl)cc2)n(-c2cccc(Cl)c2)n1,-0.2,-15.1%,1.7%,-4.0%,7.94µM*,64.2%
O=C(Nc1ccc2nc3n(c(=O)c2c1)CCCCC3)c1cc([N+](=O)[O-])ccc1F,-0.3,-5.8%,4.6%,-2.8%,11.2µM*,?
CC(=O)Nc1sc2c(c1-c1cccc(F)c1)CCNC2,-2.7,.,.,.,.,.
COc1ccc(OCCOC(=O)Cc2coc3cc(C)c(C)cc23)cc1,5.2,.,.,.,.,.
COc1cc(NC(=S)N2CCC(C(O)(c3ccccc3)c3ccccc3)CC2)cc(OC)c1,0.4,-2.8%,-1.1%,-4.9%,10µM*,3.9%
O=C(OCCN1C(=O)c2cccc3c(N4CCOCC4)ccc(c23)C1=O)c1ccc(Cl)cc1Cl,-8.9,-2.9%,3.8%,-9.0%,1.26µM*,i
